Screening results from PubChem BioAssay.
An excerpt weighted towards active compounds, which were near 14% of everything screened.
HCV inhibitor = inhibitors of hepatitis C virus infection; AID 651820; Huh7.5.1 HCVcc-Cre infection, luciferase reporter, 44 h; 340,000 compounds, 3.4% hits; Potency, µM (top dose mostly 41.8 µM), most hits filed as inhibitors
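Whole-lifecycle infectious HCVcc-Cre system; cells 1,000/well, compound then virus (~0.5 moi) added 4 h after plating, 44 h culture. Luciferase read 15 sec following 15 min substrate incubation, room temp.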
HCMV antiviral = blocks human cytomegalovirus replication; AID 1259415; activity change, negative = inhibition, % at 57.5 µM; 410,000 compounds, 4.5% hits; HFF cells, HCMV-luciferase reporter, 72 h; stronger effect = lower value; in the data active = activity change below about -60%; inconclusive = no clear call, values can overlap the other calls; inactive = above about -39%
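Human foreskin fibroblasts infected with luciferase-reporter HCMV at MOI 1 PFU/cell, compounds at two doses. Luciferase measured 72 h post infection; normalized to buffer-only basal and Salinomycin (10uM) controls.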
Pf growth 48h = inhibits P. falciparum growth in the first generation, 48 h; P. falciparum luciferase growth in erythrocytes, 48 h; AID 504832; 310,000 compounds, 5.9% hits; Potency, µM (top dose mostly 28.7 µM), most hits filed as inhibitors
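Parasite viability was followed by luminescence of a genomically integrated firefly luciferase. Cultures held 0.1% parasitemia at 2% hematocrit (final), incubated under 5% CO2 at 37 C.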
MARV entry inh = Marburg virus entry inhibition | AID 540276 | Marburg virus pseudotyped entry inhibition, cell reporter | Potency, µM (highest dose often 37.8 µM), hits mostly inhibitors | 300,000 compounds, 1.8% hits; calls by dose curve; tested in HEK293 cells
Lassa entry inh = blocks Lassa virus binding to or entry into cells; Lassa virus pseudotype entry inhibition, cell reporter; Potency, µM (top dose mostly 37.9 µM), usual class: inhibitors; 300,000 compounds, 1.2% hits; AID 540256; calls by dose curve; tested in HEK293 cells; note: nearly all actives have a fitted effect of over 50% in size
Pf growth 96h = P. falciparum growth inhibition at 96 hour, primary screen for plastid delayed-death inhibitors | Potency, µM (highest dose often 28.7 µM), most hits filed as inhibitors | AID 504834 | 320,000 compounds, 6.9% hits | P. falciparum luciferase reporter growth, 96 h
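Plates of compound plus infected erythrocytes (2% hematocrit, 0.05% parasitemia final) incubate 96 hours, 37 C, 5% CO2. Detection reagent added; reduced luminescence from the parasites' luciferase reporter flags inhibition.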
Of the large screens only hits and unclear results are named; the others gave an inactive call. Unless noted, calls come from the whole dose curve; as a rule, active = well fitted inhibition curve with a large enough effect; inconclusive = small, poorly fitted or top-dose-only effect, or another doubt; inactive = no such curve, though single readings can be large or run the other way.

Cc1ccccc1OCC(=O)Nc1ccc2nc(SCC(=O)N3CCCC3)sc2c1	MARV entry inh inconclusive (no result: HCV inhibitor, Pf growth 48h, Pf growth 96h)
COc1ccc(-n2c(Cc3cccn3C)nnc2SCC(=O)Nc2ccc(F)cc2F)cc1	Pf growth 48h inconclusive, Pf growth 96h inconclusive
Cc1ccc(N=C2C(=O)Nc3ccccc32)cc1	none (no result: MARV entry inh, Lassa entry inh)
N#CC1=C(N)Oc2cc(N)ccc2C1c1cccc(Br)c1 (stereo not drawn)	HCMV antiviral -75 (no result: MARV entry inh, Lassa entry inh)
S=C(NCCc1ccc(Cl)cc1)NC1CCCC1	HCV inhibitor inconclusive, HCMV antiviral -69.4, Pf growth 96h inconclusive (no result: MARV entry inh, Lassa entry inh)
COc1cccc(-c2nc(N3CCCCC3)c3ccccc3n2)c1O	HCV inhibitor inconclusive, MARV entry inh inconclusive (no result: Pf growth 48h, Pf growth 96h)
CC1CC(C)CN(C(=S)SCc2nc(N)nc(Nc3ccccc3)n2)C1 (stereo not drawn)	HCV inhibitor inconclusive, HCMV antiviral -65, Pf growth 48h inconclusive, MARV entry inh inconclusive, Pf growth 96h inconclusive
Cc1cc(C)c2oc(-c3cccc(NC(=O)COc4ccccc4Cl)c3C)nc2c1	Lassa entry inh inconclusive (no result: HCV inhibitor, Pf growth 48h, Pf growth 96h)
COc1ccc(CCNC(=O)c2[nH]c(C)c(C(C)=O)c2C)cc1	HCV inhibitor inconclusive, MARV entry inh inconclusive (no result: Pf growth 96h)
Cc1oc(-c2ccc(Cl)cc2)nc1CS(=O)CC(=O)NCCCN1CCN(Cc2ccccc2)CC1 (stereo not drawn)	HCV inhibitor 1.3µM, HCMV antiviral -93, Pf growth 48h inconclusive, Pf growth 96h 9.3µM (no result: MARV entry inh, Lassa entry inh)
CC(OC(=O)c1cccc(-n2cnnn2)c1)C(=O)Nc1ccc(F)c(F)c1F (stereo not drawn)	none (no result: Pf growth 48h, Pf growth 96h)
COc1ccc(OC)c(NC(=O)c2ccc3nc(C(C)C)oc3c2)c1	none (no result: HCV inhibitor, Pf growth 48h, MARV entry inh, Pf growth 96h)
CCOc1ccc2oc(C(=O)NNC(=O)c3ccccc3O)c(C)c2c1	HCMV antiviral -72
Cc1ccc(-n2ncc(C(=O)Nc3ccc(Cl)cc3)c2C2CCNCC2)cc1C	HCV inhibitor inconclusive, HCMV antiviral -70, Pf growth 48h inconclusive, MARV entry inh inconclusive, Lassa entry inh inconclusive, Pf growth 96h inconclusive
CCn1ncc(C2=NOC(C(=O)NCc3ccccc3)C2)c1C (stereo not drawn)	HCMV antiviral -60.1, MARV entry inh inconclusive, Pf growth 96h inconclusive
CCOc1cccc(/C=N/NC(=O)c2cc(C3CC3)[nH]n2)c1O	HCV inhibitor 11.2µM, HCMV antiviral -90.0, Pf growth 96h inconclusive (no result: MARV entry inh, Lassa entry inh)
O=C(CSc1ccsc1[N+](=O)[O-])N1CCCCCC1	HCMV antiviral -72 (no result: MARV entry inh, Lassa entry inh)
O=C(O)COc1ccc(/C=C2\SC(=Nc3ccccc3)N(c3ccccc3)C2=O)cc1	none (no result: MARV entry inh, Lassa entry inh)
O=C(OCc1cccs1)c1ccccc1NS(=O)(=O)c1ccc2c(c1)OCCO2	HCV inhibitor 8.9µM, Pf growth 48h inconclusive, MARV entry inh inconclusive (no result: Pf growth 96h)
O=[N+]([O-])c1cccc(-c2c[n+]3c(n2-c2ccccc2)SCC3)c1	Pf growth 48h 1µM, Pf growth 96h 1µM
CC(C)(C)CC(C)(C)NCC(O)COc1ccc2c(c1)CCC2 (stereo not drawn)	HCV inhibitor inconclusive, MARV entry inh 7.1µM, Lassa entry inh inconclusive (no result: Pf growth 48h, Pf growth 96h)
O=C(Cc1ccc2ccccc2c1)Nc1ccccc1Br	Pf growth 48h inconclusive, Lassa entry inh inconclusive, Pf growth 96h 3.3µM
O=C(COC(=O)/C=C/c1ccc2c(c1)OCO2)NCc1ccc(F)cc1	HCMV antiviral -64 (no result: HCV inhibitor, Pf growth 48h, MARV entry inh, Lassa entry inh, Pf growth 96h)
Fc1ccccc1CNC(=S)NC1CCCCC1	HCV inhibitor inconclusive, MARV entry inh inconclusive, Lassa entry inh inconclusive, Pf growth 96h 4.15µM (no result: HCMV antiviral)
Cc1cccc(C)c1Nc1nnc(SCc2cn3cccc(C)c3n2)s1	HCMV antiviral -69.8, Pf growth 48h inconclusive, Pf growth 96h 10.4µM (no result: Lassa entry inh)
Cc1ccc(CN2CCC=CS2(=O)=O)cc1	MARV entry inh inconclusive (no result: HCV inhibitor, Pf growth 48h, Lassa entry inh, Pf growth 96h)
CC(C)n1ncc2c(C(=O)N3CCN(c4ccc(F)cc4)CC3)cc(-c3ccccc3)nc21	HCMV antiviral -70, Pf growth 48h 12µM, Pf growth 96h 12µM (no result: MARV entry inh, Lassa entry inh)
Cc1nn(S(=O)(=O)c2ccccc2)c(C)c1Sc1ccc([N+](=O)[O-])cc1	HCMV antiviral -85.3, Pf growth 48h inconclusive, MARV entry inh inconclusive, Pf growth 96h inconclusive
COc1cccc(C2=Cc3ccc(F)cc3C(CC(C)=O)N2c2ccc(C#CC3(O)CCCCC3)cc2)c1 (stereo not drawn)	none (no result: HCV inhibitor, Pf growth 48h, MARV entry inh, Lassa entry inh, Pf growth 96h)
